Sampled rows, rich in hits. Any-hit rate of the full collection: about 6.7%.
T cruzi growth-1 – T. cruzi proliferation inhibition; T. cruzi beta-gal in NIH3T3, GalScreen luminescence, 90 h; inhibition, % at 8.34 µM; 77,000 tested, 5.9% active; AID 624255;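 active = mean inhibition above about 93%, with at least 55% of replicates each passing it, limit read from the data, passing the limit was not always enough; inconclusive = only one of those two conditions holds; inactive = neither condition holds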
C diff growth – C. difficile growth inhibition; AID 1259249; 86,000 tested, 0.25% active; growth activity, negative = inhibition, % at 16 µg/mL (by protocol); Clostridium difficile clinical isolate growth, OD600, 24 h; active compounds read low;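 active = mean growth activity at or below -80% and every replicate also at or below -80%; inconclusive = mean at or below -80% but some replicate above -80%; inactive = mean growth activity above -80%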;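 note: 0% = DMSO wells and -100% = levofloxacin 16 µg/mL wells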
Pf Dd2 growth – inhibitors of Plasmodium falciparum Dd2 growth | P. falciparum Dd2 growth, SYBR Green, 72 h; active compounds read low | AID 1159554 | activity change, % at 10 µM | 94,000 tested, 2.3% active; in the data active = activity change below about -80%; inconclusive = no clear call, values can overlap the other calls
T cruzi growth-2 – Trypanosoma cruzi proliferation inhibition | inhibition, % at 8.35 µM | shares compounds with T cruzi growth-1 | T. cruzi beta-gal in NIH3T3, GalScreen luminescence, 90 h | 5,600 tested, 72% active;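 active = mean replicate inhibition above about 95% and at least 55% of replicates individually reaching it, limit read from the data; inconclusive = only one of the two criteria is met; inactive = neither criterion is met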
T cruzi growth-3 – blocks T. cruzi growth in NIH3T3 host cells | shares compounds with T cruzi growth-1 | T. cruzi beta-gal in NIH3T3, GalScreen luminescence, 90 h | inhibition, % at 2.09 µM | 5,600 tested, 21% active | AID 651740;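 active = mean inhibition above about 95%, with at least 55% of replicates also reaching it, limit read from the data; inconclusive = meets just one of the two conditions; inactive = meets neither condition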;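 note: plate controls were neutral control median for no effect and positive control median for full effect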
NIH3T3 tox – cytotoxicity in mouse NIH/3T3 fibroblasts; cytotoxicity (signal decrease), % at 8.35 µM; shares compounds with T cruzi growth-1; AID 651742; 5,600 tested, 14% active; NIH/3T3 viability, CellTiter-Glo ATP luminescence, 90 h;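 active = mean signal decrease across replicates above about 35% based on untreated-well scatter, with enough replicates individually passing, limit read from the data; inconclusive = no rule stated though some were filed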;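 note: 0% = median of neutral control wells and 100% = median of positive control wells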
3T3 cytotox 2 – NIH/3T3 (mouse) viability loss | 5,600 tested, 56% active | NIH/3T3 viability, CellTiter-Glo ATP luminescence, 90 h | shares compounds with T cruzi growth-1 | inhibition, % at 24.9 µM;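 active = mean loss of cell viability signal at or above a set limit, and enough replicates individually reaching it; inconclusive = meets only the mean limit or only the replicate share; inactive = meets neither condition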;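 note: 0% = median of neutral control wells and 100% = median of positive control wells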
Numbers without * were called inactive.

What do the screens show for `O=C(Nc1cc(F)ccc1F)N1CCCCN2[C@H](C1)[C@@H](c1ccc(-c3ccncc3)cc1)[C@@H]2CO`?
T cruzi growth-1: 94; C diff growth: -1; Pf Dd2 growth: -14

How did O=C(c1cccc(F)c1)N1CCCCN2[C@H](C1)[C@H](c1ccc(/C=C/c3ccccc3)cc1)[C@@H]2CO do in these assays?
T cruzi growth-1: 110*; C diff growth: 9; Pf Dd2 growth: 23; T cruzi growth-2: inconclusive; T cruzi growth-3: 13; NIH3T3 tox: 7; 3T3 cytotox 2: 103*

What do the screens show for `C[C@H](CO)N1C[C@H](C)[C@@H](CN(C)C(=O)Nc2ccc(C(F)(F)F)cc2)OCCCC[C@H](C)Oc2ccc(NC(=O)Nc3cccc4ccccc34)cc2C1=O`?
T cruzi growth-1: 101*; C diff growth: -12; Pf Dd2 growth: -86*; T cruzi growth-2: 104*; T cruzi growth-3: 94; NIH3T3 tox: 9; 3T3 cytotox 2: 18

Results for COc1ccc(S(=O)(=O)N(C)C[C@H]2Oc3c(NC(=O)c4cc(C)nn4C)cccc3C(=O)N([C@H](C)CO)C[C@@H]2C)cc1 ?
T cruzi growth-1: -84; C diff growth: 4; Pf Dd2 growth: -13

What do the screens show for `O=C(NCc1ccccc1)[C@]1(Cc2ccccc2)N=C(c2ccc(OCCCO)cc2)O[C@@H]1c1ccccc1`?
C diff growth: 12

Results for C[C@H](CO)N1C[C@H](C)[C@@H](CN(C)S(=O)(=O)c2ccc(Cl)cc2)OCCCC[C@H](C)Oc2ccc(NS(=O)(=O)c3ccc(Cl)cc3)cc2C1=O ?
T cruzi growth-1: 87; C diff growth: 4; Pf Dd2 growth: -29

What do the screens show for `O=C(Nc1cccc(F)c1)N1CCCCN2[C@@H](CO)[C@@H](c3ccc(C#Cc4ccccc4)cc3)[C@@H]2C1`?
T cruzi growth-1: 79; C diff growth: 64; Pf Dd2 growth: -62

Results for O=C(Nc1ccc(Cl)cc1)N[C@@H]1CC[C@@H](CCNC(=O)c2ccccc2F)O[C@@H]1CO ?
T cruzi growth-1: -37; C diff growth: 2; Pf Dd2 growth: -27

Results for CC(C)C#Cc1ccc([C@H]2[C@H](C#N)N(C(=O)C3CC3)[C@H]2CO)cc1 ?
T cruzi growth-1: 83; C diff growth: -6; Pf Dd2 growth: -10

Results for CN1CCN(C(=O)[C@@H]2[C@@H](CO)[C@@H]3Cn4c(cccc4=O)[C@H]2N3Cc2ccncc2)CC1 ?
T cruzi growth-1: 169*; C diff growth: -4; T cruzi growth-2: 2; T cruzi growth-3: 16; NIH3T3 tox: -16; 3T3 cytotox 2: -5

How did C[C@H](CO)N1C[C@H](C)[C@@H](CN(C)C(=O)Nc2ccc3c(c2)OCO3)Oc2ccc(NC(=O)CCCN(C)C)cc2C1=O do in these assays?
C diff growth: -6; Pf Dd2 growth: 40

What do the screens show for `CC(C)CC#Cc1ccc2c(c1)O[C@@H](CN(C)S(=O)(=O)c1ccc(F)cc1)[C@H](C)CN([C@H](C)CO)S2(=O)=O`?
C diff growth: 5; Pf Dd2 growth: -67

What do the screens show for `CCCC#Cc1ccc(CC[C@H]2O[C@H]3CC[C@@H](CO)O[C@H]3C[C@H]2NC(=O)c2cnccn2)cc1`?
C diff growth: 9; Pf Dd2 growth: -13

Results for CC(C)NC(=O)N(C)C[C@H]1Oc2ccc(NS(=O)(=O)c3ccc(F)cc3)cc2CC(=O)N([C@H](C)CO)C[C@@H]1C ?
T cruzi growth-1: 103*; C diff growth: 5; Pf Dd2 growth: 14; T cruzi growth-2: 16; T cruzi growth-3: 49; NIH3T3 tox: 2; 3T3 cytotox 2: 6

Results for COc1cccc(S(=O)(=O)N(C)C[C@@H]2Oc3cc(C#CCC(C)C)ccc3S(=O)(=O)N([C@H](C)CO)C[C@@H]2C)c1 ?
T cruzi growth-1: 68; C diff growth: 36; Pf Dd2 growth: -78

Source: PubChem
